Source: PubChem BioAssay AID1159580 (chemical genetic matrix, 2015)
The campaign covered roughly 5,500 compounds. About 2,000 (36%) were called active. Inconclusive results (about 18%) are left out. Rule as the data show it: active = normalized growth mostly below about 0.91 (no sharp cut-off); inconclusive = no clear call, values can overlap the other calls; inactive = mostly above about 0.92. Some of the results follow.

Assay: chemical genetic growth profiling, strain panel (AID 1159580);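 also: tested at 20 µM; growth read once vehicle control cultures reached saturation at 30 °C; 1 = growth at the plate median or of vehicle wells; lower values mean less growth of the strain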
Conditions: S. cerevisiae deletion strains, growth OD

Measured: normalized growth

OC[C@H]1O[C@@H](n2cnc3c(NC4CCCC4)ncnc32)C(O)[C@H]1O (stereo partly specified)
inactive: locus YAL013W, strain DEP1, hits give low values 0.994 | locus YAL040C, strain CLN3, hits give low values 0.989 | locus YER002W, strain NOP16, hits give low values 1.03 | locus YJR075W, strain HOC1, hits give low values 1.01 | locus YMR263W, strain SAP30, hits give low values 1.03 | locus YNL128W, strain TEP1, hits give low values 1 | locus YNL175C, strain NOP13, hits give low values 1.03 | locus YNL197C, strain WHI3, hits give low values 1.04 | locus YNL224C, strain SQS1, hits give low values 1 | locus YOR083W, strain WHI5 (second series), hits give low values 1.03 | locus YPL055C, strain LGE1, hits give low values 1.01
